Records with an inconclusive call do not appear. Where a call stands in place of a potency, no number is given. Calls of active or inactive are those of the source. Calls follow the shape of the dose curve; as a rule, active = well fitted inhibition curve with a large enough effect; inconclusive = small, poorly fitted or top-dose-only effect; inactive = no such curve, though single readings can be large or run the other way.
Assay: Primary qHTS for inhibitors of nuclear receptor binding SET domain protein 2 (NSD2) in an RCH-ACV wild type WT cells (2C) (AID 1645877); also: nearly all actives have a fitted effect of over 70% in size
Details: RCH-ACV (leukaemia line) NSD2 WT (2C) viability, CellTiter-Glo, 72 h; series mostly up to 44.9 µM
Potency is read from the fitted curve at half-maximal effect.

| SMILES | Potency | outcome |
| --- | --- | --- |
| CCC/C=C/C=C/C1CC(O)C(O)C(=O)C1CO (configuration not stated) | inactive | – |
| C=C1CC23CC1CCC2C12OC(=O)C(C)(C(O)C(O)C1O)C2C3C(=O)O (configuration not stated) | inactive | – |
| C=CC(C)(C)C12Nc3c(ccc4c3OC(C)(C)C=C4)C1(O)CC1C(=O)N3CCCC3C(=O)N12 (configuration not stated) | inactive | – |
| COCC1OC(OC(C)(C)C2CCC3(C)C=C(C4CCC5C4(C)CC(O)C4OC(C(C)(C)O)CCC45C)CCC3O2)C(NC(C)=O)C(O)C1O (configuration not stated) | inactive | – |
| CCCCCOC(=O)Nc1nc(=O)n(C2O[C@H](C)[C@@H](O)[C@H]2O)cc1F (some centres not stated) | inactive | – |
| COc1ccc(C(=O)OC2C3C=COC(OC4OC(CO)C(O)C(O)C4O)C3C3(CO)OC23)cc1OC (configuration not stated) | inactive | – |
| COc1cncc(C#Cc2ccccn2)c1 | inactive | – |
| COc1cc(C2Oc3c(OC)cc(CCCO)cc3C2CO)ccc1O (configuration not stated) | inactive | – |
| COC(=O)[C@]1(Cc2ccc(O)c(CC=C(C)C)c2)OC(=O)C(O)=C1c1ccc(O)cc1 | inactive | – |
| COc1cc(/C=C/C(=O)O[C@H]2[C@H](O)[C@@H](CO)O[C@@]2(CO)O[C@H]2O[C@H](CO)[C@@H](O)[C@H](O)[C@H]2O)cc(OC)c1O | inactive | – |
| CC(C)=CCC/C(C)=C/CO[C@@H]1O[C@H](CO[C@@H]2OC[C@](O)(CO)[C@H]2O)[C@@H](O)[C@H](O)[C@H]1O | inactive | – |
| CC1=C2C[C@@]3(C)C(CCC[C@@H]3C)C(O)C2(O)OC1=O (some centres not stated) | 23 µM (active) | – |
| OC[C@H]1O[C@@H](OC[C@H]2O[C@@H](OCc3ccccc3)[C@H](O)[C@@H](O)[C@@H]2O)[C@H](O)[C@@H](O)[C@@H]1O | inactive | – |
| Cc1ccc(C)c(S(=O)(=O)n2cnc3ccccc32)c1 | inactive | – |
| C/C=C(/C)C(=O)OC1C2OC2C2(CO2)C2C3OC(=O)C(C)C3CCC12C (configuration not stated) | inactive | – |
| CC1(C)C=Cc2c(ccc3c2N=C2C(C)(C)[C@@H]4C[C@]56CCCN5C(=O)[C@@]4(C[C@]23O)NC6=O)O1 | inactive | – |
| C=C(CC/C=C(\C)C(=O)O)C1(O)CC=C(C)CC1 (configuration not stated) | inactive | – |
| CC1(C)CC[C@]2(C(=O)O[C@@H]3O[C@H](CO)[C@@H](O)[C@H](O)[C@H]3O)CC[C@]3(C)C(=CCC4[C@@]5(C)C[C@@H](O)[C@H](O)[C@@](C)(CO)C5[C@H](O)C[C@]43C)C2C1 (some centres not stated) | inactive | – |
| C=C1C[C@]23C[C@@]1(O)CC[C@H]2[C@@]12C=C[C@H](O)[C@@](C)(C(=O)O1)[C@H]2[C@@H]3C(=O)O | inactive | – |
| COC(=O)C1=CO[C@@H](O[C@@H]2O[C@H](CO)[C@@H](O)[C@H](O)[C@H]2O)[C@@H]2[C@@H](C)[C@@H](O)C(O)[C@H]12 (some centres not stated) | inactive | – |
| OC[C@@]1(O)CO[C@@H](OC[C@H]2O[C@@H](OCc3ccccc3)[C@H](O)[C@@H](O)[C@@H]2O)[C@@H]1O | inactive | – |
| CC(C/C=C/C(C)(C)O)C1CCC(C)(O)C(O)C1 (configuration not stated) | inactive | – |
| C[C@H]1CCN2C[C@]34C[C@@]5(C(=O)Nc6c5ccc5c6OC=CC(C)(C)O5)C(C)(C)C3C[C@]12C(=O)N4C (some centres not stated) | inactive | – |
| O=C(C1OC1/C=C/c1ccc2c(c1)OCO2)N1CCCCC1 (configuration not stated) | inactive | – |
| OC[C@H]1O[C@@H](OCc2ccccc2)[C@H](O[C@@H]2OC[C@@H](O)[C@H](O)[C@H]2O)[C@@H](O)[C@@H]1O | inactive | – |
| COc1cc(C)c(C(=O)NC2C(C)OC(OC3CCC(C)C4C3C=C(C)C3/C(C)=C\CC/C(C)=C/C5(C)C=C(C(=O)O)C(C)CC56OC(=O)/C(=C(\O)C34C)C6=O)C(O)C2(C)O)c(O)c1 (configuration not stated) | – | inactive [at 9.23 µM] |
| COC(=O)C1=CO[C@@H](O[C@@H]2O[C@H](CO[C@@H]3O[C@H](CO)[C@@H](O)[C@H](O)[C@H]3O)[C@@H](O)[C@H](O)[C@H]2O)[C@@H]2C(CO)=CC[C@H]12 | inactive | – |
